The structures appear in SMILES notation. This is part of a sample that, as a whole, favours compounds with a hit. Of some 83,000 tested, about 20% had one in any assay.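 Interpretation: 100, growth as untreated; towards 0, rising growth inhibition; 0, no net growth; 0 to -100, cell death. Compounds scoring below 10 were considered active.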 Unmarked numbers belong to inactive results. Active and inactive are the calls of the source.

The test system of this experiment is NCI-H460 lung. Put plainly: NCI-60 one-dose screen, 48 h (100 = growth as untreated, 0 = no growth, -100 = all killed). Particulars: 10 µM unless noted.
Turning to `CCCSc1nc(Nc2ccc(S(N)(=O)=O)cc2)c(C#N)c(-c2ccc(Cl)cc2)n1`, the growth was 28.6%.
Turning to `CCCCSc1nc(Nc2ccc(S(N)(=O)=O)cc2)c(C#N)c(-c2ccc(Cl)cc2)n1`, the growth was 7.9% (active).
The result for `Cn1cc(-c2cc3nc(-c4cn(C)c5ncccc45)cc(N)n3n2)c2ccccc21` reads 3.16% (active).
The result for `Cc1ccc(C2=NN(c3nc(-c4cc5ccccc5oc4=O)cs3)C(c3ccc(C)cc3)C2)cc1` (stereo not drawn) reads 120%; that for `Cc1ccc2c(c1)nc(-c1ccccc1)n2CC(=O)N=Nc1c(O)[nH]c2ccc(Br)cc12`, -22.4% (active); that for `O=C(Cn1nc(-c2ccccc2)ccc1=O)N/N=C/c1ccc(N2CCOCC2)cc1`, 99.5%.
For the compound `O=C(NN1C(=O)/C(=C/C=C/c2ccc([N+](=O)[O-])o2)SC1=S)c1ccc(Cl)cc1`, the growth was -72.7% (active).
With `CCCCSc1nc(Nc2ccc(S(N)(=O)=O)cc2)c(C#N)c(-c2cc(OC)c(OC)c(OC)c2)n1`, the growth is 35.9%.
`COc1cc2c3c(n(CCCN4CCC[C@@H]4CO)c(=O)c2cc1OC)-c1cc2c(cc1C3=O)OCO2`: the growth is -71.8% (active).
With `Cn1cc(-c2cc(N)n3nc(-c4cn(C)c5ncc(Br)cc45)cc3n2)c2cc(Br)cnc21`, the growth is -65.6% (active).
`Cn1cc(-c2cc(N)n3nc(-c4c[nH]c5ccccc45)cc3n2)c2cccnc21`: the growth is 2.29% (active).
With `CN(C)c1nc(NCCNS(=O)(=O)c2ccc(C3=Nc4c(N)nc(N)nc4NC(c4ccccc4)C3)cc2)nc(Nc2ccc(F)cc2)n1` (stereo not drawn), the growth is 25.9%.
As to `COc1ccc(-c2ccc(SCC(=O)NCCc3ccc(S(N)(=O)=O)cc3)nn2)cc1`, the growth is 107%.

The record behind these values is PubChem BioAssay (NCI).
